Experimental findings from PubChem BioAssay are described below.

Experiment [1] can be described thus: polyglutamine-triggered caspase-3 activation inhibitors, cell-based (AID 1583). Particulars: polyglutamine-induced caspase-3 activation, cell assay; stronger effect = higher value;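 tested at 10 µM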.
Experiment [2] in a line: suppressors of polyQ aggregation in yeast, 75Q-TubU reporter (AID 1593). The conditions noted are these: Yeast 75Q polyglutamine aggregation reporter.
Experiment [3] can be described thus: rescue of polyQ-huntingtin neuronal dysfunction in worms, whole organism, C. elegans mechanosensory neurons, N-terminal huntingtin (AID 1599). Particulars: touch response, stronger effect = higher value.
The nature of experiment [4]: inhibitors of mitochondrial cytochrome c release, biochemical, purified mitochondria (AID 1603).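 Further: mouse liver mitochondria challenged with calcium chloride; signal normalized to the plate average as 100%.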 Particulars: stronger effect = lower value.
A short description of experiment [5]: inhibitors of polyQ protein aggregation (AID 1604). Particulars: polyglutamine-induced protein aggregation inhibition assay; stronger effect = higher value; tested at 2.5 µM.
Experiment [6] is described as follows: enhancers of glutamate uptake in motor neurons, MN-1 cell line (AID 1612).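 Further: tested at 1 µM final; 0% = mean of DMSO vehicle wells on each plate; positive means more glutamate uptake than control and negative means less.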 The conditions noted are these: MN-1 motor neuron cells, stronger effect = higher value.
Experiment [7] is described as follows: reducers of polyQ inclusions in PC12 cells, cell-based, NGF-treated PC12, GFPQ80 (AID 1614).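 Further: lower means fewer inclusions and 0 means no inclusions at all.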 The conditions noted are these: PC12 NGF-treated GFP-polyQ80 inclusion reduction.
Experiment [8] in a line: suppressors of polyglutamine aggregation in yeast, 75Q-TubH (AID 1616). Particulars: S. cerevisiae 75Q-TubH polyglutamine aggregation suppression; stronger effect = higher value.
A short description of experiment [9]: circadian clock period modulators, cell-based, LOPAC library, luminescence reporter (AID 2774).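 Further: values are relative to mean of DMSO wells on each plate.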 The conditions noted are these: circadian reporter cells, at 7 µM, actives lie on both sides.
A short description of experiment [10]: hESC survival regulators, cell-based (AID 493140).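 Further: cells exposed to compounds for four days before counting.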 The conditions noted are these: human embryonic stem cell survival screen; stronger effect = higher value.
The target in experiment [11] is ATP-dependent translocase ABCB1 (Homo sapiens) (UniProt P08183). The experiment is described as follows: MDR1 (ABCB1) efflux transporter inhibition, cell-based (AID 377; in the data active means fluorescence slope change above about 50%). Particulars: MDR1-expressing cells, fluorescent substrate accumulation slope; stronger effect = higher value; concentration not given here.
Sequence of ATP-dependent translocase ABCB1 (Homo sapiens) (P08183 whole entry, looked up): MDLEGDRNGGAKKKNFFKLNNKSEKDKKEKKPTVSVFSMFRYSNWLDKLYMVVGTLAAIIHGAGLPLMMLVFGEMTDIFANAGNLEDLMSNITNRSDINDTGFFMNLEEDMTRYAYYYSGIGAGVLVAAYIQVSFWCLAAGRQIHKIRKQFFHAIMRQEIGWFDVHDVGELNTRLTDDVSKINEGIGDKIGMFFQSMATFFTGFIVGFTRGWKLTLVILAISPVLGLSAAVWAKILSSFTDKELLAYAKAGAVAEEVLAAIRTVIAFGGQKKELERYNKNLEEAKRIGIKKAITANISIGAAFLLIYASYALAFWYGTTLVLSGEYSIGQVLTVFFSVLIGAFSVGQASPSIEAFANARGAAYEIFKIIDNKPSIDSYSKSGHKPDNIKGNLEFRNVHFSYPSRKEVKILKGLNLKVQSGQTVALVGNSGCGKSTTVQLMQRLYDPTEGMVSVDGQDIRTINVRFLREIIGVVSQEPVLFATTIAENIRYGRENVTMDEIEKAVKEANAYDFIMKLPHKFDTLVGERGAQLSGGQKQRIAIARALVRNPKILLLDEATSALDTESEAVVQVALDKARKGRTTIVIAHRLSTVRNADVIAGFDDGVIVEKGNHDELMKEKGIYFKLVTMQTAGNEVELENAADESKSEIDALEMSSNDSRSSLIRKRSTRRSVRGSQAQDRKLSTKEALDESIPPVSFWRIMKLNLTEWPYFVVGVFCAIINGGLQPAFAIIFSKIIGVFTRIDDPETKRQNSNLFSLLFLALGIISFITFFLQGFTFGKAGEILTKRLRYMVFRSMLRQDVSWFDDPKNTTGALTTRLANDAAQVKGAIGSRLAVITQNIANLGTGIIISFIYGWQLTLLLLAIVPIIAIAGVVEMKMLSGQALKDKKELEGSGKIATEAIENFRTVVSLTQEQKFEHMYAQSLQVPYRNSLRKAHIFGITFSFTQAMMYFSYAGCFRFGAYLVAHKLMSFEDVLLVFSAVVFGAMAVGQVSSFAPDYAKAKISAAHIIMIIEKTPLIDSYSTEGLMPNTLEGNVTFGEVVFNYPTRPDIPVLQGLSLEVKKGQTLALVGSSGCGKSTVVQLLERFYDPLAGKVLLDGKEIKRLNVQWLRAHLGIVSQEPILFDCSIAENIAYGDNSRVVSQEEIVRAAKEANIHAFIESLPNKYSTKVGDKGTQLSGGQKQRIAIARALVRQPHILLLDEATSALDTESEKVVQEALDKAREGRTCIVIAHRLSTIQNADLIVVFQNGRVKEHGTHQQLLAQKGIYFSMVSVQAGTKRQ

Results filed as inconclusive are left out. For some assays here: Entries with a potency or affinity are not part of this list. Active and inactive are the calls of the source. Unless noted, how the calls were made is not given here.

As usually defined, the inhibition is the relative decrease from the control value, in per cent. As for `COc1ccc2[nH]cc(CCNC(C)=O)c2c1`, in experiment [1], the inhibition is -10%. In [2], this compound displayed a score of 1.34. Besides, in [3], the rescue above control worked out at 0.33. Moreover, in experiment [4], the cytochrome c release ratio turned out to be 0.49. In addition, in experiment [5], the inhibition of aggregation was determined as 46.1%. Besides, the glutamate uptake change in [6] turned out to be 7.67%. This compound yielded an inclusion score in experiment [7] of 2. The same compound returned an aggregation suppression score in [8] of 1.76. The period change in [9] was -0.21 h (inactive). The survival in experiment [10] is 15.4 (inactive).
For `CC1(C)OC(=O)NC1=O`, the fluorescence slope change in [11] was 19.4% (inactive). Further, in [1], the inhibition was -3.41%. The compound also gave a score in experiment [2] of 1.47. The compound further yielded a rescue above control in experiment [3] of 14.1. The cytochrome c release ratio in experiment [4] is 0.85. Further, in experiment [5], the inhibition of aggregation is 33.3%. Further, the glutamate uptake change in [6] was 12.7%. The inclusion score in [7] amounted to 2. For the same compound, the aggregation suppression score in experiment [8] worked out at 1.01. Besides, the survival in [10] was 9.33 (inactive).
As to `CCn1cc(C(=O)O)c(=O)c2cc(F)c(N3CCNCC3)nc21`, the fluorescence slope change in [11] was 3.6% (inactive). Moreover, the inhibition in experiment [1] was -8.5%. This compound came in with a score in experiment [2] of 1.5. In experiment [3], this compound had a rescue above control of 0.62. Also, the cytochrome c release ratio in experiment [4] was 0.92. The inhibition of aggregation in [5] is -1.85%. For the same compound, the glutamate uptake change in experiment [6] was -7.7%. The inclusion score in experiment [7] was 2. The aggregation suppression score in experiment [8] was 1.11. Moreover, the survival in experiment [10] is 13.2 (inactive).
On to `O=C(O)c1ccccc1C(=O)Nc1ccc(S(=O)(=O)Nc2nccs2)cc1`, for which the fluorescence slope change in [11] is 52.9% (active). Moreover, the inhibition in experiment [1] is -4.35%. In experiment [2], this compound showed a score of 1.11. In [3], this compound returned a rescue above control of -3.35. The cytochrome c release ratio in experiment [4] worked out at 0.81. Also, the inhibition of aggregation in [5] is 12.9%. Besides, the glutamate uptake change in experiment [6] was 2.49%. The compound further gave an inclusion score in experiment [7] of 2. The same compound gave an aggregation suppression score in experiment [8] of 1.17. Moreover, the survival in experiment [10] is 11.2 (inactive).
In the case of `Cc1ccccc1OCC(O)CO` (stereo not given), the fluorescence slope change in experiment [11] was 59.3% (active). Moreover, the inhibition in experiment [1] was 20.6%. Also, the score in experiment [2] was 1.31. For the same compound, in experiment [3], the rescue above control was -6.62. The cytochrome c release ratio in experiment [4] was determined as 1.09. Moreover, the inhibition of aggregation in experiment [5] is 70.4%. For the same compound, in [6], the glutamate uptake change was determined as 18.9%. Moreover, the inclusion score in experiment [7] was 2. The compound further registered an aggregation suppression score in [8] of 1.74. In addition, in [10], the survival was 11.9 (inactive).
Regarding `CC(C)(Oc1ccc(CCNC(=O)c2ccc(Cl)cc2)cc1)C(=O)O`, in experiment [11], the fluorescence slope change was 88.6% (active). For the same compound, the inhibition in [1] was -1.59%. The compound further yielded a score in experiment [2] of 1.19. This compound showed a rescue above control in experiment [3] of -10.8. Besides, in [4], the cytochrome c release ratio amounted to 0.96. The inhibition of aggregation in [5] was determined as 61%. Moreover, the glutamate uptake change in experiment [6] was determined as 8.93%. This compound also displayed an inclusion score in experiment [7] of 2. Besides, the aggregation suppression score in experiment [8] came to 1.44. The survival in experiment [10] is 15.2 (inactive).
In the case of `O=C(O)CCC(=O)c1ccc(-c2ccccc2)cc1`, in experiment [11], the fluorescence slope change was 81% (active). Besides, the inhibition in experiment [1] was 1.96%. In experiment [2], this compound displayed a score of -0.44. In addition, the rescue above control in experiment [3] was found to be 4.61. Moreover, the cytochrome c release ratio in experiment [4] was 1. Moreover, in experiment [5], the inhibition of aggregation was 18.2%. Further, the glutamate uptake change in [6] is 6.02%. Moreover, the inclusion score in experiment [7] is 2. The aggregation suppression score in [8] is -0.185. In experiment [10], the survival is 32.7 (inactive).
In the case of `O=C(Cn1ccnc1[N+](=O)[O-])NCCO`, the fluorescence slope change in experiment [11] is 10% (inactive). The inhibition in experiment [1] was -0.7%. This compound gave a score in experiment [2] of 1.21. In experiment [3], this compound came in with a rescue above control of -3.38. The cytochrome c release ratio in experiment [4] amounted to 0.82. Moreover, the inhibition of aggregation in experiment [5] amounted to 62.1%. Further, the glutamate uptake change in [6] amounted to 16.4%. Moreover, the inclusion score in [7] came out at 2. In experiment [8], this compound registered an aggregation suppression score of 0.925. For the same compound, the survival in experiment [10] was 5.17 (inactive).
Turning to `CCN(CC)CCOCCOC(=O)C1(c2ccccc2)CCCC1`, the inhibition in experiment [1] is -3.33%. In experiment [2], this compound had a score of 1.27. In [3], this compound gave a rescue above control of -4.04. Besides, in experiment [4], the cytochrome c release ratio worked out at 0.8. Also, the inhibition of aggregation in [5] was 94.4%. Also, the glutamate uptake change in experiment [6] was determined as 7.48%. In experiment [7], this compound showed an inclusion score of 1.5. The same compound registered an aggregation suppression score in experiment [8] of 1.37. For the same compound, the period change in [9] is 0.125 h (inactive). In addition, the survival in [10] is 5.08 (inactive).
As to `Cc1ccnc(NS(=O)(=O)c2ccc(N)cc2)n1`, the fluorescence slope change in [11] is 18.7% (inactive). In experiment [1], the inhibition was 3.68%. In experiment [2], this compound yielded a score of 0.98. The rescue above control in [3] worked out at 11.1. The cytochrome c release ratio in experiment [4] amounted to 0.88. In addition, in experiment [5], the inhibition of aggregation turned out to be 38%. Moreover, the glutamate uptake change in experiment [6] was -29.5%. In [7], this compound gave an inclusion score of 2. The aggregation suppression score in [8] was determined as 1.19. Besides, in experiment [10], the survival is 6.5 (inactive).
Consider `O=C(COc1ccc(Cl)cc1)N1CCN(Cc2ccc3c(c2)OCO3)CC1`, for which the fluorescence slope change in experiment [11] is 134% (active). Besides, in experiment [1], the inhibition amounted to 60.9%. The compound further displayed a score in experiment [2] of 1.15. The same compound came in with a rescue above control in [3] of 29.5. In addition, the cytochrome c release ratio in [4] is 1.17. Besides, the inhibition of aggregation in experiment [5] was 63.9%. In [6], the glutamate uptake change is 0.58%. In [7], this compound registered an inclusion score of 2.5. Besides, the aggregation suppression score in experiment [8] came out at 1.39. The survival in experiment [10] was 7.17 (inactive).
